In the library only some 3.4% were active in any assay of this set; here they are far more common.
ADAM17 inh: ADAM17 inhibition, QFRET primary screen; P78536; recombinant ADAM17, EDANS/DABCYL FRET peptide cleavage; inhibition, % at 6.95 µM; 0.83% of 370,000 active;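 active = inhibition above the mean of compounds lying between control limits plus 3 SD, set per campaign, cut at about 8.5% in these data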;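 also: 0% = DMSO-only wells as the low control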
Target sequence (P78536 215-824 limits assumed): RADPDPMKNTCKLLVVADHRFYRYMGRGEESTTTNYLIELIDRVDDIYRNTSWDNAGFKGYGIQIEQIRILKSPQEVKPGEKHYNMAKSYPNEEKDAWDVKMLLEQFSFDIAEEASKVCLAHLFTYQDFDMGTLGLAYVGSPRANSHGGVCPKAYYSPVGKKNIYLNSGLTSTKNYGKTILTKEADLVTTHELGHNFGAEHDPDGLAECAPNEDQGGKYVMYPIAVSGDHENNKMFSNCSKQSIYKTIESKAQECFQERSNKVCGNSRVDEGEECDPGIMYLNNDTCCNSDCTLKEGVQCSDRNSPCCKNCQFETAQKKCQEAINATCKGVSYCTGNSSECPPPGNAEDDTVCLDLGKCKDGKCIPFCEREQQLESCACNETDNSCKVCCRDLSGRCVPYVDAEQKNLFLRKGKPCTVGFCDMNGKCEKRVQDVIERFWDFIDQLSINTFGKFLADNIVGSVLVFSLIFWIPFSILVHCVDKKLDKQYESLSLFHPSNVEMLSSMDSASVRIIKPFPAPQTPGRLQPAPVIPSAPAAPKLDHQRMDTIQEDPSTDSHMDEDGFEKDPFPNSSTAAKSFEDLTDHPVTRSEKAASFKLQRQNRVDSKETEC
HGIII-sPLA2 inh: Blocks human group III sPLA2 activity. 0.56% of 370,000 active. inhibition, % at 12.2 µM. Q9NZ20. QFRET BODIPY PC-A2 liposome hydrolysis, fluorescence;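 active = inhibition above mean plus 3 SD of compounds lying within the high and low control bounds, cut at about 19% in these data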;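 also: 0% = median of test compound wells and 100% = no enzyme DMSO wells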
ADAM10 inh: inhibits human ADAM10. inhibition, % at 7 µM. O14672. recombinant ADAM10, EDANS/DABCYL FRET peptide cleavage, 3 h. 0.62% of 370,000 active. AID 720582;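 active = inhibition above a per-campaign cutoff equal to the mean of compounds falling between control-based bounds plus 3 SD, cut at about 20% in these data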;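 also: 0% = DMSO wells while the 100% control is not disclosed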
KLK7 zymogen act: activators of human kallikrein-7 zymogen | 0.9% of 370,000 active | P49862 | activation, % at 7 µM | AID 652039 | purified proKLK7, EDANS-DABCYL substrate fluorescence; 100% is mature enzyme control, 0% vehicle;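 active = activation above the mean of all tested compounds plus 3 SD, computed per campaign excluding outliers beyond control limits, cut at about 13% in these data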
PLC-gamma1 inh: blocks human PLC-gamma1 enzyme activity. AID 720700. inhibition, % at 12.2 µM. purified PLC-gamma1, fluorogenic substrate, fluorescence. P19174. 0.84% of 370,000 active; in the data active = inhibition above about 9.5%
PLCb3 inh: blocks human PLC-beta3 enzyme activity. Q01970. 0.18% of 370,000 active. inhibition, % at 12.2 µM. Purified PLC-beta3, fluorogenic substrate, fluorescence;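 also: 0% = median of compound wells on plate and 100% = full blocker control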
PLCg1 ctr: counter-screen for PLC-beta3 inhibitors: inhibitors of human PLC-gamma1. shares compounds with PLC-gamma1 inh. purified PLC-gamma1, fluorogenic substrate, fluorescence. inhibition, % at 12.3 µM. 3.1% of 3,300 active. AID 743258; in the data active = inhibition above about 9.5%
PLCbeta3 conf: human PLC-beta3 inhibition, confirmation. shares compounds with PLC-gamma1 inh. purified PLC-beta3, fluorogenic substrate fluorescence. inhibition, % at 12.3 µM. 1% of 3,300 active. AID 743261
sPLA2 confirm: human GIII-sPLA2 inhibition, confirmation | shares compounds with HGIII-sPLA2 inh | recombinant hGIII-sPLA2, BODIPY PC-A2 QFRET fluorescence | inhibition, % at 12.2 µM | 34% of 2,000 active;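 active = mean inhibition across triplicates above the hit cutoff set in the earlier primary screen, cut at about 19% in these data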;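 also: 0% = enzyme with DMSO and 100% = DMSO wells lacking enzyme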
535nm interf: optically interferes with 535nm fluorescence in sPLA2 counter-screen; shares compounds with HGIII-sPLA2 inh; BODIPY FL product fluorescence interference, QFRET; inhibition, % at 12.2 µM; 8.5% of 2,000 active; AID 743282;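 active = average inhibition above the solvent-only control mean plus 3 SD, cut at about 6% in these data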;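 also: 0% = DMSO with substrate plus product and 100% = DMSO with substrate alone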
BODIPY interf DR: interferes with 535nm fluorescence in dose response counter-screen. shares compounds with HGIII-sPLA2 inh. BODIPY FL product fluorescence interference, cell-free. IC50, µM. 240 tested, under 10 active. AID 743455;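 active = IC50 at or below 10 µM; inactive = IC50 above 10 µM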
Starred values were filed as active, the others as inactive; nt = no result shown. Rule as the data show it, unless noted: active = inhibition above about 11%; inactive = the rest.

SMILES | ADAM17 inh | HGIII-sPLA2 inh | ADAM10 inh | KLK7 zymogen act | PLC-gamma1 inh | PLCb3 inh | PLCg1 ctr | PLCbeta3 conf | others
CCCCN1CCN(C(=O)C2CCN(S(=O)(=O)c3ccc4[nH]c(=O)oc4c3)CC2)CC1 | -4 | 4 | -8 | 0 | 1 | 2 | nt | nt
NC(N)=N/N=C(\N=Nc1ccccc1)c1ccc(Cl)cc1 | 8 | 27* | 4 | 0 | 10* | 10 | 4 | 1 | sPLA2 confirm=34*;535nm interf=2;BODIPY interf DR=>122
COC(=O)[C@]12C[C@H](CC(=O)NCc3ccc(OC)c(OC)c3)C(=O)N(Cc3ccc(Cl)cc3Cl)C1=C[C@H](C(C)C)O[C@@H]2C1CC1 | 4 | -18 | 11 | 0 | 2 | 1 | nt | nt
Cc1ccccc1-c1ccc2c(c1)[C@@H]1C[C@H]3[C@@H](CN1CC2)[C@H](C)OC(c1ccccc1)N3C (some centres not stated) | -17 | -2 | -72 | 6 | -69 | -78 | nt | nt
O=S(=O)(N1CCOCC1)N1CCCN(S(=O)(=O)N2CCOCC2)CC1 | 1 | 3 | 5 | 0 | 11* | 6 | 0 | 4
CN(C1=C(NC(=O)c2ccc(Cl)cc2)C(=O)c2ccccc2C1=O)c1ccccc1 | 4 | 44* | 13 | 0 | 12* | 1 | 7 | 5 | sPLA2 confirm=49*;535nm interf=7.6*
CCCNC(=S)N(Cc1ccccc1)Cc1nc2ccccc2c(=O)[nH]1 | -85 | 22* | -12 | 2 | 20* | -9 | -44 | -34 | sPLA2 confirm=-2;535nm interf=-11
O=C(CSc1nnc(COc2ccccc2)n1Cc1ccco1)Nc1ccc(OCc2ccccc2)cc1 | 2 | -17 | 3 | 0 | 1 | 0 | nt | nt
N#Cc1c(N)[nH]c(=S)c(C#N)c1-c1ccccc1 | -12 | 8 | -56 | -1 | -12 | -24 | nt | nt
COc1cccc(C(=O)Nc2ccc(-n3nncc3C(C)(C)C)cc2)c1 | 7 | -11 | 12 | 0 | 9 | 12* | -151 | 4
Cc1ccc(OCC(=O)Nc2cc(S(=O)(=O)N3CCCCC3)ccc2C)c([N+](=O)[O-])n1 | -8 | 21* | -4 | 0 | 10* | 1 | -4 | -1 | sPLA2 confirm=3;535nm interf=-14
COCc1nnc(NC(=O)c2ccc(NC(C)=O)cc2)s1 | 4 | 13 | 4 | 0 | 4 | 14* | -6 | -1
Cc1[nH][nH]c(=O)c1C=NCc1cccs1 | -3 | 1 | -5 | 0 | 3 | 1 | nt | nt
CCCCNC(=O)CN(c1cccc(F)c1)S(C)(=O)=O | -5 | 1 | 1 | 0 | 2 | -1 | nt | nt
O=C(c1ccccc1Oc1ccccc1)N1CCN(c2ccccc2F)CC1 | 3 | 3 | 2 | 0 | 2 | 2 | nt | nt
Cc1[nH][nH]c(=O)c1C=NCc1cccnc1 | 6 | 6 | 4 | 0 | 11* | 7 | 1 | 3
O=c1c2ccccc2oc2ccc(NCCCN3CCOCC3)cc12 | 0 | 13 | -13 | 0 | -44 | -60 | nt | nt
N#CCC[C@@H]1CC[C@]2(CCCN(Cc3ccc(Br)cc3)C2)O1 | -7 | 22* | -6 | -1 | 9.5* | 3 | 3 | 5 | sPLA2 confirm=-5;535nm interf=-12
C#CCOCCOCCOCCNc1nc(N2CCN(C(=O)[C@H](CCCCN)n3cc([C@@H](N)C(C)CC)nn3)CC2)nc(N2CCN(C(=O)[C@H](CCCCN)n3cc([C@@H](N)C(C)CC)nn3)CC2)n1 (some centres not stated) | -5 | 20* | -12 | nt | 10* | 7 | 0 | 6 | sPLA2 confirm=-2;535nm interf=-44
CC(C)(C)NC(=O)c1cccc2c1OC(C)(C)C2 | 0 | 24* | -7 | 0 | 16* | -6 | -2 | -1 | sPLA2 confirm=6;535nm interf=-9
CC(C)c1[nH]nc2c1C(c1ccccc1)N(Cc1ccccc1)C2=O (configuration not stated) | -6 | -8 | -17 | 1 | 1 | -2 | nt | nt
O=C(NCc1ccccc1)c1onc(CSc2ccc(F)c(F)c2)c1C(=O)NCc1ccccc1 | 7 | -2 | 19 | 0 | 2 | 11* | 1 | -1
O=C(c1cc2cc([N+](=O)[O-])ccc2oc1=O)N1CCOCC1 | 3 | 0 | 9 | 0 | -1 | 4 | nt | nt
C#CCN(CC=C)C(=O)c1ccc2nc(C3CCCCC3)oc2c1 | 6 | -42 | 9 | 0 | 9.5* | 0 | -5 | -3
COc1ccccc1N1CCN(C(=O)c2cc3c(s2)-c2ccccc2OC3)CC1 | -108 | -5 | -446 | -5 | -142 | -170 | nt | nt
SMILES | ADAM17 inh | HGIII-sPLA2 inh | ADAM10 inh | KLK7 zymogen act | PLC-gamma1 inh | PLCb3 inh | PLCg1 ctr | PLCbeta3 conf | others
C=CCN=C1NC(c2cccc(Cl)c2)C(C(=O)OC)=C(C)N1C (configuration not stated) | -3 | 11 | -1 | 0 | 1 | -1 | nt | nt
O=C(Nc1cccc(C(F)(F)F)c1)O[C@@H]1CC[C@@]23CCCN2C(=O)CCC[C@H]3C1 | 3 | 2 | 8 | nt | 2 | 5 | nt | nt
CC1=CC2=NC(=O)/C(=C\c3ccc(OC(=O)c4ccco4)cc3)C(=N)N2O1 | -4 | -24 | -10 | 0 | 9 | 12* | -2 | 0
COC(=O)[C@]12C[C@H](CC(=O)NCc3ccc(C)o3)C(=O)N(Cc3ccccc3)C1=C[C@H](COCc1ccccc1)O[C@@H]2C | -5 | -2 | -5 | 1 | -3 | -2 | nt | nt
Cc1ccc(C)c(NC(=S)NCc2ccccc2)c1 | -2 | 13 | 2 | 0 | 3 | -3 | nt | nt
CSCC[C@H](NC(=O)c1nn(C)c(=O)c2ccccc12)c1nc2ccccc2[nH]1 | 3 | 2 | -2 | 0 | 13* | 1 | -9 | -6
Cc1nc(C(F)(F)F)ccc1C(=O)N1CCC1(C)C(=O)NS(=O)(=O)c1ccc2c(c1)CCO2 (configuration not stated) | 5 | 0 | 1 | 1 | 10* | 2 | 4 | 2
O=C1CCC(N2C(=O)c3ccccc3C2=O)C(=O)N1 (configuration not stated) | 0 | 5 | 7 | 1 | 2 | 4 | nt | nt

Compound activity from PubChem.
